# Assay results from PubChem BioAssay (Tox21).
# Several values for one entry are separate records, joined by “and”; a condition that tells them apart may be missing. Equal entries are not always repeated. Results filed as inconclusive are left out. Where a call stands in place of a potency, no number is given. More than one record can exist for a structure, and the calls need not agree. Activity calls are given as the source filed them. Unless noted, calls follow the shape of the dose curve; as a rule, active = well fitted curve in the direction sought with a large enough effect in the repeat runs; inconclusive = weak or mixed curves; inactive = no such curve, though single readings can be large; an effect the other way counts as inactive or inconclusive.
# Key:
# [1] = qHTS assay to identify small molecule agonists of the peroxisome proliferator-activated receptor delta (PPARd) signaling pathway - cell viability counter screen (AID 743211); also: nearly all actives have a fitted effect of over 55% in size; also: potency is read from the fitted curve at half-maximal effect
# Summary of the method: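 Multiplexed format: after the 2 h room-temperature LiveBLAzer B/G FRET step, CellTiter-Glo was added to the same wells. Luminescence after 30 min gave cell viability; compound exposure was 17 h at 37C.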
# [2] = biological target: Peroxisome proliferator-activated receptor delta (Homo sapiens) (UniProt Q03181); test: qHTS assay to identify small molecule agonists of the peroxisome proliferator-activated receptor delta (PPARd) signaling pathway (AID 743212; calls by dose curve)
# Chain of Peroxisome proliferator-activated receptor delta (Homo sapiens) (Q03181 whole entry, looked up): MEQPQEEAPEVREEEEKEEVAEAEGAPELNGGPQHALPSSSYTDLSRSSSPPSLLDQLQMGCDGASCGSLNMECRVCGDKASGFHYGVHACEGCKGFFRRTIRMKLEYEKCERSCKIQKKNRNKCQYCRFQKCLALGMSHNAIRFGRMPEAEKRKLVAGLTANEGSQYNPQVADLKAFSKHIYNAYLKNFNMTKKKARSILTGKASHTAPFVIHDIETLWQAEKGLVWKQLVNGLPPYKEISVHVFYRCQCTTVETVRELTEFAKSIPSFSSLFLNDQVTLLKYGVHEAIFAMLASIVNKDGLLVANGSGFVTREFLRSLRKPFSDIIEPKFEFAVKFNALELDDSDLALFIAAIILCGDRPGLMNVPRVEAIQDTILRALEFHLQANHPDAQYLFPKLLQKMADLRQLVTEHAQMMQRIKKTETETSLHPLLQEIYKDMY
# Summary of the method: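 Read-out: beta-lactamase FRET fluorescence after 2 h room-temperature incubation with LiveBLAzer B/G substrate. Cells were HEK293H carrying a UAS-bla reporter for PPARd, treated at 37 C with DMSO-dissolved compounds.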
# [3] = qHTS assay to identify small molecule antagonists of the peroxisome proliferator-activated receptor delta (PPARd) signaling pathway - cell viability counter screen (AID 743213); also: nearly all actives have a fitted effect of over 50% in size; also: potency is read from the fitted curve at half-maximal effect
# Summary of the method: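 Agonist-stimulated (L165041, 300 nM final) HEK293H PPARd UAS-bla cells are exposed to compounds for 17 h at 37 C, and ATP-based luminescence (CellTiter-Glo) from the same wells reports cytotoxicity.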
# [4] = qHTS assay to identify small molecule agonists of the farnesoid-X-receptor (FXR) signaling pathway - cell viability counter screen (AID 743218); also: nearly all actives have a fitted effect of over 45% in size; also: potency is read from the fitted curve at half-maximal effect
# Summary of the method: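 Viability counter screen in the same wells: CellTiter-Glo luminescence, 30 min room-temperature incubation, measured after the beta-lactamase read. Cells were GeneBLAzer FXR-UAS-bla HEK 293T, compound-treated 16 h at 37C.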
# [5] = qHTS assay to identify small molecule antagonists of the farnesoid-X-receptor (FXR) signaling pathway - cell viability counter screen (AID 743221; active = well fitted cell-killing curve with a large enough effect in the repeat runs, not every such curve was filed as active; also: nearly all actives have a fitted effect of over 50% in size; also: potency is read from the fitted curve at half-maximal effect)
# Summary of the method: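 CellTiter-Glo, 30 min RT, luminescence; same wells as the LiveBLAzer FRET read. Cells: FXR-UAS-bla HEK 293T. Treatment: compound with chenodeoxycholic acid 50 uM final, 16 h at 37 C.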
# [6] = biological target: Vitamin D3 receptor (Homo sapiens) (UniProt P11473); test: qHTS assay to identify small molecule agonists of the vitamin D receptor (VDR) signaling pathway (AID 743222; calls by dose curve)
# Chain of Vitamin D3 receptor (Homo sapiens) (P11473 whole entry, looked up): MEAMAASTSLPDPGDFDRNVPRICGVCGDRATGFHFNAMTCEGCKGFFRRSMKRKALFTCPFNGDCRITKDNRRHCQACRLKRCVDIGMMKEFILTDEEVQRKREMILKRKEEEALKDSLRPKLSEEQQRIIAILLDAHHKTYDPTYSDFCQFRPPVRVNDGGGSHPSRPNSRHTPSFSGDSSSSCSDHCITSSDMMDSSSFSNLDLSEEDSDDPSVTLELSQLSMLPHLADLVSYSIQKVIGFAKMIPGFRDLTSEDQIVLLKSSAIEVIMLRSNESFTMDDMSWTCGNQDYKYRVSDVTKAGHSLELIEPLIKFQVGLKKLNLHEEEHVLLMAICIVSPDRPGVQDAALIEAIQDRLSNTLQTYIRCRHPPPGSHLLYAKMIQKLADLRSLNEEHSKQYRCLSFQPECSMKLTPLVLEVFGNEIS
# Summary of the method: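 Agonist mode, beta-lactamase reporter: fluorescence from LiveBLAzer B/G FRET substrate (2 h, room temperature) read after 16 h compound treatment at 37 C of VDR-bla cells, which were pre-incubated 4 h after seeding.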
# [7] = biological target: Vitamin D3 receptor (Homo sapiens) (UniProt P11473); test: qHTS assay to identify small molecule antagonists of the vitamin D receptor (VDR) signaling pathway (AID 743223; active = well fitted inhibition curve with a large enough effect in the signal ratio in the repeat runs, not every such curve was filed as active; the % refers to the signal ratio; also: potency is read from the fitted curve at half-maximal effect)
# Summary of the method: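 After VDR-bla cells are plated and left 4 h at 37C, DMSO-dissolved compounds and 3 nM (final) calcitriol agonist are added. Incubation continues 16 h at 37C; FRET beta-lactamase substrate then develops 2 h at room temperature.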
# [8] = biological target: Bile acid receptor (Homo sapiens) (UniProt Q96RI1); test: qHTS assay to identify small molecule antagonists of the farnesoid-X-receptor (FXR) signaling pathway (AID 743217; active = well fitted inhibition curve with a large enough effect in the signal ratio in the repeat runs, not every such curve was filed as active; the % refers to the signal ratio; also: potency is read from the fitted curve at half-maximal effect)
# Chain of Bile acid receptor (Homo sapiens) (Q96RI1 whole entry, looked up): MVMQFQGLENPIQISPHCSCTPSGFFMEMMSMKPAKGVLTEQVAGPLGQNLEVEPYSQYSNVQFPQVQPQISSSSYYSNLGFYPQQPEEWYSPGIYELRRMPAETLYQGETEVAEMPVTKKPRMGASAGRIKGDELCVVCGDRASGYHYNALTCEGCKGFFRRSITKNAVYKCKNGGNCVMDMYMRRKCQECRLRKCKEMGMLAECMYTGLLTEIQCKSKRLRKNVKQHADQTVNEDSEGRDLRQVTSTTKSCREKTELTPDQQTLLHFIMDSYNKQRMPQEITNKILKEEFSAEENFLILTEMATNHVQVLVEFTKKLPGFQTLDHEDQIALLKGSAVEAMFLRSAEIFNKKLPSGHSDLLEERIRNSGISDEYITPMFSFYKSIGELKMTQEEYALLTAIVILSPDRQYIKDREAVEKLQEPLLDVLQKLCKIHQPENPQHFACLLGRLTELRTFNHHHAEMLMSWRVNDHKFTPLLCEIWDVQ
# Summary of the method: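 Antagonist mode: chenodeoxycholic acid at 50 uM final stimulates a UAS-driven beta-lactamase reporter in HEK 293T FXR-bla cells during 16 h, 37C compound exposure. Read-out is FRET substrate fluorescence after 2 h at room temperature.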
# [9] = biological target: Bile acid receptor (Homo sapiens) (UniProt Q96RI1); test: qHTS assay to identify small molecule agonists of the farnesoid-X-receptor (FXR) signaling pathway (AID 743220; active = well fitted activation curve with a large enough effect in the signal ratio in the repeat runs, not every such curve was filed as active; the % refers to the signal ratio)
# Summary of the method: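 FXR-UAS-bla HEK 293T cells carrying a UAS-driven beta-lactamase reporter were plated for 5 h at 37C/5% CO2, then exposed to DMSO-dissolved Tox21 10K compounds for 16 h at 37C. A LiveBLAzer B/G FRET substrate was loaded for 2 h at room temperature before fluorescence reading.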
SMILES,Potency [1],Potency [2],Potency [3],Potency [4],Potency [5],outcome [6],Potency [7],Potency [8],Potency [9]
O=NN1CCOCC1,inactive,inactive,inactive,inactive,inactive,inactive,inactive,,
Brc1ccc(Br)cc1,inactive,inactive,,inactive,inactive,inactive,inactive,inactive,inactive
CC[n+]1c(-c2ccccc2)c2cc(N)ccc2c2ccc(N)cc21,24.4 µM (active),inactive,inactive,0.614 µM (active),inactive,inactive,12 µM (active),7.73 µM (active) and 5.31 µM (active),
COC(=O)Nc1nc2ccccc2[nH]1,inactive,inactive,inactive,inactive,inactive,inactive,,,
CCCCCCCCCCCCCl,inactive,inactive,inactive,inactive,inactive,inactive,inactive,,
C[N+](C)(C)CC(=O)[O-],inactive,inactive,inactive,inactive,inactive,,,,
ClC(Cl)=C(Cl)C(Cl)=C(Cl)Cl,inactive,inactive,inactive,inactive,inactive,,,,
COP(=O)(NC(C)=O)SC (stereo unspecified),inactive,inactive,inactive,inactive,inactive,inactive,inactive,,
CC(C)COC(=O)c1ccccc1C(=O)OCC(C)C,inactive,,inactive,inactive,inactive,,,inactive,inactive
Clc1cccc(Cl)c1,inactive,inactive,inactive,inactive,inactive,inactive,inactive,,
CCOP(=S)(OCC)OP(=S)(OCC)OCC,inactive,inactive,inactive,inactive,inactive,,,,inactive
Cc1cccc(N=Nc2ccc(N(C)C)cc2)c1,inactive,inactive,inactive,inactive,inactive,inactive,inactive,,
Oc1ccc(Cl)cc1Cl,inactive,inactive,inactive,inactive,inactive,inactive,inactive,inactive,inactive
CCOP(=O)(OCC)OCC,inactive,inactive,inactive,inactive,inactive,inactive,inactive,,
CCNc1nc(Cl)nc(NC(C)(C)C#N)n1,inactive,inactive,inactive,inactive,inactive,,,,
CCOP(=S)(OCC)SCSC(C)(C)C,inactive,inactive,inactive,inactive,inactive,inactive,inactive,,
Clc1ccc(C(Cl)(Cl)Cl)cc1,inactive,,inactive,inactive,inactive,,,inactive,inactive
CC(C)(C#N)N=NC(C)(C)C#N,inactive,inactive,inactive,inactive,inactive,inactive,inactive,,
Clc1cccc(C(Cl)(Cl)Cl)n1,inactive,,inactive,inactive,inactive,,,inactive,inactive
OC(c1ccc(Cl)cc1)(c1cncnc1)c1ccccc1Cl (stereo unspecified),inactive,inactive,inactive,inactive,inactive,inactive,inactive,,
Oc1ccc(Cl)cc1Cc1ccccc1,54.9 µM (active),inactive,44.2 µM (active) and inactive,60.5 µM (active) and inactive,inactive,,,,
Clc1ccccc1-c1nnc(-c2ccccc2Cl)nn1,inactive,inactive,inactive,inactive,inactive,inactive,inactive,,

SMILES,Potency [1],Potency [2],Potency [3],Potency [4],Potency [5],outcome [6],Potency [7],Potency [8],Potency [9]
Cc1cc(Cl)ccc1N=CN(C)C,inactive,inactive,inactive,inactive,inactive,inactive,inactive,,
Cn1c(-c2ccccc2)cc(-c2ccccc2)[n+]1C,inactive,inactive,inactive,inactive,inactive,inactive,inactive,,
COP(=S)(OC)Oc1ccc(Sc2ccc(OP(=S)(OC)OC)cc2)cc1,inactive,inactive,inactive,inactive,inactive,inactive,inactive,,
c1ccc(C2CO2)cc1 (stereo unspecified),inactive,inactive,inactive,inactive,inactive,inactive,inactive,,
[Cl-].[Cl-].[Cl-].[Fe+3],inactive,,inactive,inactive,inactive,,,,
CCOP(=S)(OCC)SCn1c(=O)oc2cc(Cl)ccc21,inactive,,inactive,,inactive,inactive,inactive,inactive,inactive
CCC[CH2][Sn]([Cl])([Cl])[CH2]CCC,198 nM (active) and 61.6 nM (active),,556 nM (active) and 155 nM (active),140 nM (active) and 24.5 nM (active),222 nM (active) and 123 nM (active),,,,
COc1ccc(CO)cc1,inactive,,inactive,inactive,inactive,inactive,inactive,inactive,inactive
CC(C)=CC1C(C(=O)OCN2C(=O)C3=C(CCCC3)C2=O)C1(C)C (stereo unspecified),inactive,,inactive,inactive,inactive,inactive,inactive,,
NC(=O)CN1CCCC1=O,inactive,,inactive,inactive,inactive,inactive,inactive,,
CN(C)c1ccccc1,inactive,,inactive,inactive,inactive,inactive,inactive,inactive,inactive
O=[N+]([O-])c1ccc(Cl)c([N+](=O)[O-])c1,19.8 µM (active) and 19.5 µM (active),,24.9 µM (active) and 19.5 µM (active),54.9 µM (active),,,22.2 µM (active) and 21.9 µM (active),,
CC(C)Nc1ccc(Nc2ccccc2)cc1,,inactive,43.6 µM (active),inactive,inactive,,,,inactive
N#Cc1c(Cl)c(Cl)c(Cl)c(C#N)c1Cl,6.79 µM (active) and 6.92 µM (active),,15.2 µM (active) and 5.49 µM (active),21.5 µM (active) and 15.5 µM (active),24.1 µM (active) and 21.9 µM (active),inactive,,,
CCC/C=N/O,inactive,,inactive,inactive,inactive,inactive,inactive,inactive,inactive
CSc1nc(NC(C)C)nc(NC(C)C)n1,inactive,,inactive,inactive,inactive,inactive,inactive,,
C=CC(Cl)CCl (stereo unspecified),inactive,,inactive,inactive,inactive,inactive,inactive,inactive,inactive
NN=C(N)N,inactive,,inactive,inactive,inactive,,,,
COc1ccc(O)c(C(C)(C)C)c1,inactive,,inactive,inactive,inactive,inactive,inactive,inactive,inactive
C=CC(=O)OCC(CC)(COC(=O)C=C)COC(=O)C=C,11 µM (active),,13.8 µM (active),inactive and 13.8 µM (active),inactive and 43.6 µM (active),inactive,6.92 µM (active),inactive,
CC(C)(O)C(=O)Nc1ccc([N+](=O)[O-])c(C(F)(F)F)c1,inactive,,inactive,inactive,inactive,inactive,,,
O=S(=O)(O)C(F)(F)C(F)(F)C(F)(F)C(F)(F)C(F)(F)C(F)(F)C(F)(F)C(F)(F)F,inactive,,26.2 µM (active) and 43.6 µM (active),52.3 µM (active) and 49 µM (active) and 33.6 µM (active),41.6 µM (active) and 13.8 µM (active) and 6.16 µM (active),inactive,inactive,,

SMILES,Potency [1],Potency [2],Potency [3],Potency [4],Potency [5],outcome [6],Potency [7],Potency [8],Potency [9]
CS(=O)(=O)NC(=O)c1cc(Oc2ccc(C(F)(F)F)cc2Cl)ccc1[N+](=O)[O-],inactive,,inactive,inactive,inactive,inactive,,inactive,inactive
CCC1(c2ccc(N)cc2)CCC(=O)NC1=O (stereo unspecified),inactive,,inactive,inactive,inactive,inactive,inactive,inactive,inactive
Cc1ccc(N=CN(C)C=Nc2ccc(C)cc2C)c(C)c1,49.2 µM (active) and 48.9 µM (active) and inactive,,24.5 µM (active),inactive,inactive,inactive,,,
S=c1[nH]c2ccccc2[nH]1,inactive,,inactive,inactive,inactive,,,,
CCC(=O)Nc1ccc(Cl)c(Cl)c1,inactive,,inactive,inactive,inactive,inactive,inactive,,
CCC[CH2][Sn]([Cl])([CH2]CCC)[CH2]CCC,551 nM (active) and 1.23 µM (active),,778 nM (active) and 1.95 µM (active),873 nM (active) and 1.23 µM (active),1.95 µM (active) and 2.45 µM (active),,,,
COP(=S)(OC)Oc1ccc(S(=O)(=O)N(C)C)cc1,inactive,,inactive,inactive,inactive,inactive,inactive,,
C[N+](C)(C)C,inactive,,inactive,inactive,inactive,inactive,inactive,,
CC(C)(c1ccccc1)c1ccc(O)c(C(C)(C)c2ccccc2)c1,21.7 µM (active) and 19.5 µM (active),,34.3 µM (active) and 43.6 µM (active),54.9 µM (active),,,43.6 µM (active),,
Cl,inactive,,inactive,inactive,inactive,,,,
Nc1ccc2ccccc2c1,inactive,,inactive,inactive,inactive,inactive,inactive,,
COc1ccc(C=O)cc1OC,inactive,,inactive,inactive,inactive,,,,
CCOP(=O)(O)OCC (tested in a mixture with another compound),inactive and 21.7 µM (active),,inactive and 19.3 µM (active),inactive and 43.3 µM (active),inactive and 48.6 µM (active),,,,
O=C(O)CF,inactive,,inactive,inactive,inactive,inactive,inactive,,
CCCCCCCC[N+](C)(CCCCCCCC)CCCCCCCC,4.36 µM (active) and 2.46 µM (active) and 5.49 µM (active),,3.88 µM (active) and 2.46 µM (active) and 5.49 µM (active),7.75 µM (active) and 2.19 µM (active) and 7.76 µM (active),13.8 µM (active) and 7.77 µM (active) and 21.9 µM (active),,,,
CC1(C)Cc2cccc(O)c2O1,inactive,,inactive,inactive,inactive,inactive,inactive,,
O=C(O)c1nn(Cc2ccc(Cl)cc2Cl)c2ccccc12,inactive,,inactive,inactive,inactive,inactive,,,
CC(C)(O)C#N,inactive,,inactive,inactive,inactive,inactive,inactive,inactive,inactive
O=[N+]([O-])c1ccc(Nc2ccccc2)cc1,inactive and 49 µM (active),,inactive,,inactive,inactive,,,
O=[N+]([O-])/N=C1\NCCN1Cc1ccc(Cl)nc1,inactive,,inactive,inactive,inactive,inactive,inactive,inactive,inactive
